The whole screen tested about 39,000 compounds, of which about 3,300 (8.5%) were called active. The list comes from a sample in which actives are over-represented; it also holds similar structures and randomly drawn compounds.
test system: HepG2; assay: cytotoxicity call (relative viability < 0.9); conditions: 10 µM

Compound	cytotoxicity call
CN(C)[C@@H]1C(=O)[C@@H](C(N)=O)C(=O)[C@@]2(O)C(=O)[C@H]3C(=O)c4c(O)ccc(Cl)c4[C@@](C)(O)[C@H]3C[C@@H]12	inactive
NCCc1ccc([N+](=O)[O-])cc1	inactive
CC(=O)[O][Hg][c]1ccccc1	active
S=C=Nc1cccc(C2(N3CCCCC3)CCCCC2)c1	active
O=[N+]([O-])c1ccc([As](=O)(O)O)cc1 [listing 2 of 2 here]	active
O=C1[O][SbH]23[O]C(=O)C([O]2)C2[O][SbH]4([O]C(=O)C([O]4)C1[O]3)[O]C2=O	active
CN(C)C(=O)[C@@]1(Cc2ccccc2CN=[N+]=[N-])N=C(c2ccc(OCCCO)cc2)O[C@H]1c1ccccc1N=[N+]=[N-]	active
C1CO[C@@]2(C1)CCNC2	inactive
Cn1cc(CN2C[C@H]3CNC[C@H]3C2)cn1	inactive
N[C@@]1(C(=O)O)CC[C@H](C(=O)O)C1	inactive
NCCc1c[nH]c2ccc(C(N)=O)cc12	inactive
CCCCC(=O)N1C[C@@H]2CCNC[C@@H]21	inactive
Oc1cc(Cl)ccc1Oc1ccc(Cl)cc1Cl [listing 1 of 2 here]	inactive
Cl.NNCc1ccccc1	inactive
O=C1C=C2C(=CCO[C@@H]2O)O1	inactive
C[C@@H]1CN([C@@H](C)CO)C(=O)c2c(c3ccccc3n2C)-c2ccccc2CO[C@H]1CN(C)C(=O)Oc1ccccc1	inactive
Nc1ccc(Cl)cc1Cl	inactive
C[C@@H](N)Cc1cccc(O)c1	inactive
COC(=O)C[C@@H](CN)c1ccc(Cl)cc1	inactive
C[C@]12CC[C@](C)(O1)[C@H](C(=O)O)[C@@H]2C(=O)O	inactive
CC1(C)C(=O)C=CC2(C)C1CC(O)C1(C)C2CCC2(C)C(c3ccoc3)OC(=O)C3OC321 (configuration not stated)	active
CNC(=O)CN1CCOCC12CCN(c1cc(OC)ncn1)CC2	inactive
C[As](C)SC[C@H](NC(=O)CC[C@H](N)C(=O)O)C(=O)NCC(=O)O	inactive
COc1ccc2c(c1OC)C(=O)OC2C1c2cc3c(cc2CCN1C)OCO3 (configuration not stated)	inactive
COC(C)(C)CCC[C@H](C)C/C=C/C(C)=C/C(=O)OC(C)C	inactive
Cc1ccc(N=CN(C)C=Nc2ccc(C)cc2C)c(C)c1	inactive

Compound	cytotoxicity call
CC1=C2C3OC(=O)C(C)C3CCC2(C)C=CC1=O (configuration not stated)	inactive
CC1(C)OCC2(CNC2)CO1	inactive
CC(=O)OCC1=C2C(=O)[O][Zn][O]C(=O)[C@@H](N)CCCC(=O)N[C@@H]3C(=O)N2[C@@H]3SC1	inactive
CN1C(=O)N(C)C2C1N(C)C(=O)N2C (configuration not stated)	inactive
NNc1ccn([C@H]2O[C@@H](CO)[C@@H](O)[C@@H]2O)c(=O)n1	inactive
CN(C)C(=O)[C@]1(Cc2ccccc2CN=[N+]=[N-])N=C(c2ccc(OCCCO)cc2)O[C@@H]1c1ccccc1N=[N+]=[N-]	inactive
CC=C(C)C(=O)OC1CC(OC(C)=O)C2(C(=O)OC)COC3C2C12COC(O)(C(=O)OC)C2C(C)(C12OC1(C)C1CC2OC2OC=CC21O)C3O (configuration not stated)	inactive
CC(=O)OC1CCC2(C)C(CCC3C2CCC2(C)C(C4=CC(=O)OC4)C(OC(C)=O)CC32O)C1 (configuration not stated)	active
COc1ccc(C=O)cc1	inactive
CN1C(=O)[C@@]23C[C@]4([C@@]56C[C@]78SS[C@](CO)(C(=O)N7[C@@H]5Nc5ccccc56)N(C)C8=O)c5ccccc5N[C@H]4N2C(=O)[C@@]1(CO)SS3	active
c1ccc2c(c1)Nc1ccccc1S2	active
CC(C)N1CCO[C@H]2CN(C(=O)N(C)C)C[C@@H]21	inactive
Oc1cc(Cl)ccc1Oc1ccc(Cl)cc1Cl [listing 2 of 2 here]	active
CCOC(=O)c1c(CN2CCN(Cc3ccccc3)CC2)n(Cc2ccccc2)c2cc(Br)c(O)cc12	inactive
COCCN1[C@@H]2CC[C@H]1CN(c1ncccn1)C2	inactive
Br.CN1C2CC(OC(=O)C(CO)c3ccccc3)CC1C(O)C2 (racemic)	inactive
O=[N+]([O-])c1ccc([As](=O)(O)O)cc1 [listing 1 of 2 here]	inactive
COS(C)(=O)=O	inactive
Cc1ccc(C)c(C(=O)[C@H](N)CC(C)C)c1	inactive
Cc1cc([N+](=O)[O-])cnc1N1CCNCC1	inactive
CCC(=O)OC1CCC2C3CCC4=CC(=O)CCC4(C)C3CCC12C (configuration not stated)	inactive
CC(C)(C)CC(=O)N1C[C@H]2C[C@@H]1CN2	inactive
N=C(N)/N=C(\N)Nc1ccc(Cl)cc1	inactive
COc1ccc(OC(=O)N(C)C[C@H]2OCc3ccccc3-c3c(n(C)c4ccccc34)C(=O)N([C@@H](C)CO)C[C@H]2C)cc1	inactive
CCCCCCCCCCCCCCCC[N+](C)(C)C.[Br-]	active
CC(C)(C)c1o[nH]c(=O)c1C[C@@H](N)C(=O)O	inactive

Source: the antibiotic and cytotoxicity screens of Wong et al. (2023)
